From PubChem BioAssay
This is a sample that favours compounds with a hit; in the whole collection about 19% have one here.
HT1080 IDH1KD tx – qHTS for induction of synthetic lethality in tumor cells producing 2HG: qHTS for the HT-1080-IDH1KD cell line. HT-1080 IDH1 knockdown viability, ATP luminescence, 48 h. Potency, µM (titrated, usually from 46.1 µM), actives largely listed as cytotoxic. 360,000 compounds, 2% hits. AID 686971, 2013
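% activity derives from luminescence (CellTiter-Glo), normalised to DMSO and no-cell wells. HT-1080-IDH1KD cells, 750/well, had 48 h compound exposure at 37 °C.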
TDP1 cell noCPT – qHTS for Inhibitors of human tyrosyl-DNA phosphodiesterase 1 (TDP1): qHTS in cells in absence of CPT. Potency, µM (titrated, usually from 46.2 µM), most hits filed as inhibitors. 420,000 compounds, 15% hits. DT40 Tdp1-/- hTDP1 cells, no CPT, ATP luminescence, 48 h; note: nearly all actives have a fitted effect of over 55% in size
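No-CPT arm: Tdp1-/-;hTDP1 DT40 cells (400/well) plus compounds, incubated ≥48 hr at 37 °C. Readout CellTiter-Glo luminescence.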
DT40 TDP1 CPT – qHTS for Inhibitors of human tyrosyl-DNA phosphodiesterase 1 (TDP1): qHTS in cells in presence of CPT; Potency, µM (highest dose often 46.2 µM), most hits filed as inhibitors; AID 686979, 2013; 420,000 compounds, 12% hits; chicken DT40 Tdp1-/-;hTDP1 cells + 20 nM CPT, ATP luminescence, 48 h; note: nearly all actives have a fitted effect of over 55% in size
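Chicken DT40 Tdp1-/- cells complemented with human TDP1, 400 cells/well, exposed to compounds plus 20 nM camptothecin for at least 48 h at 37 C; viability read as ATP content by CellTiter-Glo luminescence.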
IL1B secr inh – qHTS for Inhibitors of Inflammasome Signaling: IL-1-beta AlphaLISA Primary Screen; 360,000 compounds, 4.7% hits; activity change, % at 57.5 µM; THP-1 LPS/ATP IL-1B secretion, AlphaLISA, 16 h; stronger effect = lower value; in the data active = activity change below about -50%; inconclusive = mostly about -30% to -49%
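THP-1 cells pretreated 1 hr with compounds (up to 57.5 uM final), then stimulated with LPS (250 ng/mL final) plus ATP (1.25 mM final); secreted IL-1B measured by AlphaLISA after 16 hr, decreased signal indicating inhibition.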
HT1080NT lethal – qHTS for induction of synthetic lethality in tumor cells producing 2HG: qHTS for the HT-1080-NT fibrosarcoma cell line; HT-1080-NT fibrosarcoma viability, CellTiter-Glo ATP luminescence, 48 h; 360,000 compounds, 1.6% hits; Potency, µM (highest dose often 46.1 µM), hits mostly cytotoxic; AID 686970, 2013;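 note: NT is the 2HG producing partner of a matched IDH1 knockdown line; nearly all actives have a fitted effect of over 55% in size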
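A 48-hour cytotoxicity screen used HT-1080-NT cells plated 2 hours before compound delivery. ATP-based CellTiter-Glo luminescence measured viability, normalized to DMSO and no-cell controls.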
Of the large screens only hits and unclear results are named; the others gave an inactive call. Unless noted, calls come from the whole dose curve; as a rule, active = well fitted curve in the direction sought with a large enough effect; inconclusive = small, poorly fitted or top-dose-only effect, or another doubt; inactive = no such curve, though single readings can be large; an effect the other way counts as inactive or inconclusive.

CCOC(=O)C1CCCN(C(=O)c2ccc(SC(F)(F)F)cc2)CC1 (stereo unspecified)	TDP1 cell noCPT inconclusive, DT40 TDP1 CPT inconclusive
CC1=NCCN1S(=O)(=O)c1c(C(C)C)cc(C(C)C)cc1C(C)C	TDP1 cell noCPT inconclusive, IL1B secr inh -58.5
O=C(NCC(c1ccco1)N1CCOCC1)c1ccc(F)c(F)c1 (stereo unspecified)	none
CCN(C(=O)c1ccc(C(C)(C)C)cc1)c1nnc(Cn2nnc3ccccc32)s1	HT1080 IDH1KD tx inconclusive, TDP1 cell noCPT 8.2µM, DT40 TDP1 CPT 7.3µM, HT1080NT lethal inconclusive
O=C(CSc1nnc(-c2cccnc2)o1)Nc1cccc(F)c1	none
O=C(N/N=C/c1ccc(O)cc1O)C(=O)N/N=C/c1ccc(O)cc1O	HT1080 IDH1KD tx inconclusive, TDP1 cell noCPT inconclusive, DT40 TDP1 CPT inconclusive, HT1080NT lethal inconclusive
COc1ccc(Br)cc1/C=N/NC(=O)c1ccc2nc[nH]c2c1	none
CCCOc1ccc(C(=O)Nc2ccc(NC(=O)c3ccccc3)c(C)c2)cc1	TDP1 cell noCPT 16.4µM, DT40 TDP1 CPT inconclusive (no result: HT1080 IDH1KD tx, IL1B secr inh, HT1080NT lethal)
Cc1cc(C)n2nc(C(=O)OCC(=O)NCc3ccc(Cl)cc3)nc2n1	none
Cc1cccc(N2CCN(C(=O)CCC(=O)N3CC(C)Oc4ccc(C)cc43)CC2C)c1 (stereo unspecified)	TDP1 cell noCPT inconclusive, DT40 TDP1 CPT 16µM
Cc1onc(-c2ccccc2Cl)c1C(=O)NCc1nc(-c2ccc(C(F)(F)F)cc2)no1	HT1080 IDH1KD tx inconclusive, TDP1 cell noCPT 15µM, DT40 TDP1 CPT inconclusive, IL1B secr inh -76
Cn1cccc1/C=N/NC(=O)c1cc2ccccc2cc1O	TDP1 cell noCPT 21µM
CC1CCCCN1C(=O)CCNC(=O)Cn1cnc2ccccc2c1=O (stereo unspecified)	none
Cc1ccc(S(=O)(=O)N=S(CC2CC2(Cl)Cl)CC2CC2(Cl)Cl)cc1 (stereo unspecified)	TDP1 cell noCPT 25.9µM, DT40 TDP1 CPT 23.1µM
CC(=O)Nc1cc(-c2cccc(NS(C)(=O)=O)c2)cn2c(-c3ccc(F)c(Cl)c3)cnc12	HT1080 IDH1KD tx inconclusive, TDP1 cell noCPT 23µM, DT40 TDP1 CPT inconclusive, HT1080NT lethal inconclusive (no result: IL1B secr inh)
CC(=O)N1CCN(C(C(=O)Nc2c(C)cccc2C)c2ccccc2OC(F)(F)F)CC1 (stereo unspecified)	none
CCC(C)(C)NC(=O)/C=C/c1ccc(OC)c(S(=O)(=O)N2CCOCC2)c1	TDP1 cell noCPT inconclusive
Cc1ccc(Cn2ncc3c(N4CCN(CC#N)CC4)ncnc32)cc1	TDP1 cell noCPT inconclusive
CCOc1ccccc1N1CC(C(=O)Nc2ccc(S(=O)(=O)N3CCCCC3)cc2)CC1=O (stereo unspecified)	TDP1 cell noCPT 13µM, DT40 TDP1 CPT 13µM
N=c1c2c(-c3ccccc3)c(-c3ccccc3)n(Cc3ccco3)c2ncn1CCCn1ccnc1	HT1080 IDH1KD tx inconclusive, TDP1 cell noCPT 18µM, DT40 TDP1 CPT 18µM, HT1080NT lethal inconclusive
Cc1ccn2c(=O)cc(COc3ccc(NC(=O)c4ccccc4F)cc3)nc2c1	none (no result: HT1080 IDH1KD tx, IL1B secr inh, HT1080NT lethal)
COc1ccc(NC(=O)c2cccc(NC3=NC4CS(=O)(=O)CC4S3)c2)cc1Cl (stereo unspecified)	none
NCCN(Cc1ccc(Cl)c(Cl)c1)c1ccc(Br)cn1	HT1080 IDH1KD tx 10µM, TDP1 cell noCPT 4µM, DT40 TDP1 CPT 4µM, HT1080NT lethal 11µM (no result: IL1B secr inh)
CCC(=O)Nc1nnc(-c2ccco2)o1	none
CC(OC(=O)c1ccc2c(c1)OCCO2)C(=O)NC1CCCCC1C (stereo unspecified)	none
CCn1cc(C(=O)NCCc2ccccc2)c(=O)c2cc(F)c(N3CCN(C)CC3)cc21	HT1080 IDH1KD tx inconclusive, TDP1 cell noCPT inconclusive, DT40 TDP1 CPT inconclusive, HT1080NT lethal inconclusive
COC(=O)C1CN(S(=O)(=O)c2ccc(C)cc2)CCN1S(=O)(=O)c1ccc(C)cc1 (stereo unspecified)	TDP1 cell noCPT inconclusive, DT40 TDP1 CPT inconclusive
CC(=O)N(Cc1ccccc1)Cc1nc2sc(C)c(C)c2c(=O)[nH]1	TDP1 cell noCPT 13µM
